The values below come from PubChem BioAssay (EPA / NIEHS).

Calls of active or inactive are those of the source. The calls were made as follows: active = hit-call score of the fitted dose curve at least 0.9, where 1 is the maximum; inactive = score below 0.9.

Read-out in this test: Glutathione S-transferase M3 (GSTM3), GSTM3 (gene 2947)
The experiment in a line: LTEA_HepaRG_GSTM3: Life Technologies and Expression Analysis (LTEA) Assay for Glutathione S-transferase M3 (GSTM3) using HepaRG (AID 2283501). The note with it: mRNA level, 48 h; actives raise or lower the signal. As to the method: LTEA_HepaRG is a cell based, multiplexed-readout assay that uses HepaRG, a human liver cell line, with measurements taken at 48 hours after chemical dosing on a 96-well plate.LTEA_HepaRG_GSTM3 is one of 102 assay component(s) measured in the LTEA HepaRG cell culture assay. It is a marker of Oxidative Stress.Data from the assay component LTEA_HepaRG_GSTM3 was analyzed into 1 endpoint. This assay endpoint, LTEA_HepaRG_GSTM3, was analyzed with bidirectional fitting relative to DMSO as the negative control and baseline of activity. Using a type of inducible reporter, measures of mRNA induction for gain or loss-of-signal activity can be used to understand regulation of transcription factor activity. To generalize the intended target to other relatable targets, this assay endpoint is annotated to the transferase intended target family, where the subfamily is alkyl and aryl transferase.
A total of 1060 chemcials from the ToxCast library were tested in eight-point concentration-response experiments. Cell culture and cytotoxicity assays were conducted at Thermo Fisher Scientific's Custom Services facility (Madison, WI). A single lot of human HepaRG cells (Thermo Fisher Scientific, Frederick, MD) was used for the cell culture experiments. 96-well format collagen type I coated plates of human HepaRG cells were prepared using established methods. Briefly, cryopreserved HepaRG cells were thawed, plated at a density of approximately 100,000 cells/well in HepaRG Thaw, Plate, and General Purpose media (HPRG770, Thermo Fisher Scientific), and incubated for 48 hours. 0.5% DMSO was selected as vehicle control to balance the requisite need of DMSO in HepaRG cultures to maintain differentiation (for example, baseline metabolism, proportions of hepatocytes vs. cholangiocytes), while enabling further hepatic receptor pathway activation (for example, PXR and CAR) in response to chemical exposure. 48 hours after plating, the culture medium was replaced with HepaRG Serum-Free Incudtion Media. Cells were exposed to each test chemical in duplicate and maintained in CO2 incubators for another 48 hours. Chemical plates were thawed to room temperature and 200x concentrations of treatment groups were prepared. 8-point conentration-reponse curves were made with the highest exposure at 100 uM, followed by half-log dilutions, all in 0.5% DMSO. Each test plate contained variouse controls, induction positive controls (1mM phenobarbital), cytotoxicity positive controls ([…] aflatoxin B1), vehicle controls (0.5% DMSO), and total lysis controls (0.5% DMSO). Cell morphology images were taken using an Essen IncuCyte FLR automated microscope, with six 96-well plates imaged in about 24 minutes. Images were captured and exported and JPEG files. Spent culture media was transfered to black-well plates for the LDH assay, and remaining media was sorted at -80 C for later use. Cells were treated with RLT buffer and frozen until shipped for gene expression analysis. Total RNA was isolated from the cell suspension in 75 uL of Buffer RLT (Qiagen, Germantown, MD 20874) by Quintiles/Expression Analysis (Durham, NC) using a custom isolation procedure. Total RNA from each plate well was transferred to a preamplification plate. Fluidigm's 96.96 Dynamic ArrayTM (Fluidigm, Amsterdam, the Netherlands) technology was used for gene expression analyses by quantitative reverse transcription polymerase chain reaction (qRT-PCR, performed by Quintiles/Expression Analysis, Durham, NC)89. Standard TaqManTM Assays (Applied Biosystems/ThermoFisher Scientific, Foster City, CA) were used to assess the expression of 93 genes selected based on their selectivity and sensitivity to important hepatic receptors known to be modulated by environmental chemicals; importance in human hepatocyte functionality; and hepatotoxicity. […]
Take `CCN1CCC2(CC1)COc1cc3c(cc12)N(C(=O)c1ccc(-c2ccc(-c4nnc(C)o4)cc2C)cc1)CC3`: the outcome was inactive.

In the case of `Cc1ccccc1N`, the compound was called inactive.

On to `Cn1sc(Cl)cc1=O`, for which the compound was classed as inactive.

Turning to `CC(C)(c1ccccc1)c1ccc(O)c(C(C)(C)c2ccccc2)c1`, the call was inactive.

As to `COc1cc(-c2ccc(N)c(OC)c2)ccc1N`, the call was inactive.

Regarding `O=C1C2(Cl)C3(Cl)C4(Cl)C(Cl)(Cl)C5(Cl)C3(Cl)C1(Cl)C5(Cl)C24Cl` (stereo unspecified), the result was inactive.

With `C=CC(=O)OCCCCCC(C)C`, the call was inactive.

For the compound `ClCC(Cl)CCl`, the call was inactive.

For `CCCCCCCCc1ccc(O)cc1`, the compound was classed as inactive.

For `CC(C)(C)c1cc(O)ccc1O`, the compound was called inactive.

In the case of `CC(C)(C)CC(C)(C)c1ccc(O)cc1`, the outcome was inactive.

`O=C(O)C(F)(F)C(F)(F)C(F)(F)C(F)(F)C(F)(F)C(F)(F)C(F)(F)C(F)(F)C(F)(F)C(F)(F)F`: the compound was called inactive.

In the case of `O=C(O)C(F)(F)C(F)(F)C(F)(F)C(F)(F)C(F)(F)C(F)(F)F`, the compound was classed as inactive.

On to `C=C(C)C(=O)[O][Sn]([CH2]CCC)([CH2]CCC)[CH2]CCC`, for which the result was inactive.

With `CCC(C)(C)c1ccc(O)c(C(C)(C)CC)c1`, the compound was called inactive.

For the compound `CC(=O)[O][Hg][c]1ccccc1`, the compound was called inactive.

Regarding `NC(=O)O`, the compound was classed as inactive.

As to `O=[N+]([O-])c1ccc(O)c([N+](=O)[O-])c1`, the half-maximal activity concentration (AC50) was 12.7 µM (active).

As for `CC12CC1(C)C(=O)N(c1cc(Cl)cc(Cl)c1)C2=O` (stereo unspecified), the outcome was inactive.

With `CCOP(=S)(OCC)SCSP(=S)(OCC)OCC`, the call was inactive.

As to `ClC1(Cl)C2(Cl)C3(Cl)C4(Cl)C(Cl)(Cl)C5(Cl)C3(Cl)C1(Cl)C5(Cl)C24Cl` (stereo unspecified), the compound was called inactive.

Turning to `O=C(O)C(Cl)(Cl)Cl`, the outcome was inactive.

Take `C[C@@H]1C[C@@H]([C@H](O)CC2CC(=O)NC(=O)C2)C(=O)[C@@H](C)C1`: the AC50 was 5.85 µM (active).

Regarding `O=C(Nc1ccc2[nH]ccc2c1)c1cc2cc(F)ccc2n1Cc1cccc(F)c1`, the compound was classed as inactive.

Take `CCC(=O)C(CC(C)N(C)C)(c1ccccc1)c1ccccc1` (stereo unspecified): the AC50 was 36.2 µM (active).

With `CC(C)(OO)c1ccccc1`, the outcome was inactive.

As for `C[C@]12CCC(=O)C[C@@H]1CC[C@@H]1[C@@H]2CC[C@]2(C)[C@@H](O)CC[C@@H]12`, the result was inactive.

Regarding `O=c1[nH]c(=O)[nH]c(=O)[nH]1`, the compound was called inactive.

As for `CN(C)N=O`, the result was inactive.

In the case of `CCOP(=S)(OCC)Oc1nc(Cl)c(Cl)cc1Cl`, the result was inactive.

For the compound `Oc1cccc2cccnc12`, the outcome was inactive.

By AC50 is commonly meant the midpoint of the concentration-response curve, whichever way the signal moves.
